Source: PubChem BioAssay (several laboratories)
tim10-1 inh – growth inhibitors of tim10-1 mutant yeast, primary screen, luminescence, uHTS; 330,000 compounds, 2.2% hits; inhibition, % at 20 µM; S. cerevisiae tim10-1 ts strain growth, BacTiter-Glo, 24 h;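 active = inhibition of at least 40%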;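 also: mutant grown at 25 °C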
TIM10 inh – growth inhibitors of isogenic TIM10 control yeast, primary screen, counter-screen for tim10-1 yeast inhibitor project, luminescence, uHTS. S. cerevisiae TIM10 strain growth, BacTiter-Glo luminescence, 24 h. inhibition, % at 10 µM. 330,000 compounds, 1.4% hits. AID 463195, 2010;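 active = inhibition of 40% or more at the single tested concentration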;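 also: wild-type TIM10 isogenic control strain grown at permissive 25 °C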
SKKanGAS inh – S. pyogenes SKKanGAS growth inhibitors in kanamycin, primary screen, streptokinase expression inhibitor project, SKKanGAS strain, BacTiter-Glo luminescence. 6 h. 300,000 compounds, 1.3% hits. inhibition, % at 7.5 µM;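 active = mean replicate score, as percent of positive control median, at least 50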;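 also: strain carries kanamycin resistance gene driven by streptokinase promoter and grows in 40 µg/ml kanamycin; loss of luminescence reflects streptokinase promoter inhibition or plain growth inhibition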
tim23-1 inh – growth inhibitors of tim23-1 mutant yeast, primary screen, luminescence, uHTS | S. cerevisiae tim23-1 growth, BacTiter-Glo luminescence, 24 h | inhibition, % at 20 µM | 330,000 compounds, 1.3% hits | AID 463212, 2010;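 active = growth inhibition of the mutant yeast at or above 50%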;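 also: temperature-sensitive mutant grown at 25 °C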
NALP3 yeast inh – NALP3 inflammasome inhibitors in reconstituted yeast, primary screen, luminescence, uHTS; AID 2825, 2010; inhibition, % at 10 µM; 330,000 compounds, 0.39% hits; Yeast reconstituted NLRP3/ASC/caspase-1, beta-gal luminescence, 24 h;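 active = inhibition of 50% or more; inactive = inhibition below 50%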
PfHsp90 set2 – growth inhibition of PfHsp90-expressing yeast, primary screen, antimalarial PfHsp90 inhibitor project, S. cerevisiae, BacTiter-Glo luminescence, single point, set 2; 310,000 compounds, 0.32% hits; inhibition, % at 9.4 µM; BacTiter-Glo ATP, 48 h; yeast lacking PDR1 and PDR3 efflux regulators;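 active = every replicate shows inhibition above about 80%, whatever the replicate mean, limit read from the data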
Each line names hits and unclear results; the compound was inactive in the other large screens. This is a sample that favours compounds with a hit; in the whole collection about 4.6% have one here.

O=C1CCCN1C(=O)CSc1ccc2ccccc2n1	none (no result: SKKanGAS inh)
NNC(=O)c1ccc(Cn2cc(Cl)cn2)o1	none
CCOC(=O)c1[nH]c2ccc(F)cc2c1NC(=O)c1ccccc1C(=O)O	SKKanGAS inh 84
O=C(Nc1nnc(-c2ccccc2Cl)o1)c1ccc(S(=O)(=O)N2CCCCCC2)cc1	SKKanGAS inh 107 (no result: PfHsp90 set2)
COc1cccc(NCc2cc(=O)oc3cc(C)c(O)cc23)c1	SKKanGAS inh 99.4
Cc1ccc([N+](=O)[O-])cc1-c1[nH]c(-c2ccc(O)c(O)c2)nc1-c1ccccc1	none (no result: PfHsp90 set2)
COc1cc(OC)c(NC(=O)CN(C)S(=O)(=O)c2ccc(-c3ccc(=O)[nH]n3)s2)cc1Cl	none
CCc1cc2c(=O)nc3n(c2s1)Cc1ccccc1/C3=C(/O)c1cccc([N+](=O)[O-])c1	none
O=C(NCCc1ccc(F)cc1)c1cc(=O)c2ccccc2o1	none
OCC[C@H]1C[C@H](O)[C@@H](O)[C@]2(OCc3ccccc32)O1	none (no result: SKKanGAS inh)
Oc1ccc(Cl)cc1CNc1cccc2cccnc12	SKKanGAS inh 57
COc1ccc2cc(C(=O)N3CCN(c4ccc(F)cc4)CC3)[nH]c2c1	none
CN(CC1CCCO1)S(=O)(=O)c1ccc(C(=O)Nc2nnc(-c3ccccc3)o2)cc1 (configuration not stated)	SKKanGAS inh 83.6
Cc1nonc1C(=O)N/N=C/c1ccc([N+](=O)[O-])o1	none
Cc1ccc(-n2c(-c3ccc(Br)cc3)c[n+]3c2CCc2ccc4cccnc4c2-3)cc1	SKKanGAS inh 80.6 (no result: tim10-1 inh, TIM10 inh, tim23-1 inh, NALP3 yeast inh)
CC(C)(C)c1ccc(S(=O)(=O)/N=C2\C=C(NS(=O)(=O)c3ccccc3)C(=O)c3ccccc32)cc1	SKKanGAS inh 94.4
COc1ccc(-n2c(SCC(=O)Nc3cccc4ccccc34)nc(O)cc2=O)cc1	none
Cc1ccc(S(=O)(=O)CCC(=O)Oc2ccc3c(C)cc(=O)oc3c2)cc1	none
CCN1CCN(C(=O)c2ccc3c(c2)N(Cc2ccc(C)cc2)CCS3)CC1	none
CC(=NNC(=S)N1CC2CCC(CC2)C1)c1ccncn1	PfHsp90 set2 111.4 (no result: tim10-1 inh, TIM10 inh, SKKanGAS inh, tim23-1 inh, NALP3 yeast inh)
Cc1ccc2nc(-c3ccc(NS(=O)(=O)c4ccc(F)cc4)cc3)sc2c1	SKKanGAS inh 76.1, PfHsp90 set2 108.9
O=c1[nH]nc(-c2ccccc2)cc1-c1ccccc1	none
O=C(Nc1cc(Cl)ccc1N1CCOCC1)C1=COCCO1	none
CCCC1CCC(c2ccc(/C(N)=N/O)cc2)CC1 (configuration not stated)	PfHsp90 set2 91
CC[C@@H]1C(c2cccc(Cl)c2)=NN(c2ccc(Br)cc2)[C@H]1C(=O)N1CCOC1=O	none (no result: SKKanGAS inh, NALP3 yeast inh)
O=C(NCCc1nnc2ccc(NCc3cccnc3)nn12)c1ccccc1F	none
CCSC(=S)c1c(C)[nH]n(-c2ccccc2)c1=O	SKKanGAS inh 57
O=C(Nc1ccccc1-c1ccccc1)C(c1ccccc1)c1ccccc1	none
COc1ccc(Cl)cc1C(Nc1cccnc1)c1ccc2cccnc2c1O (configuration not stated)	SKKanGAS inh 68.6, PfHsp90 set2 104.4
COc1cccc(CN2C(=O)CCC2(C)C(=O)NC2CCCC2)c1 (configuration not stated)	none
O=C(NNc1nc(-c2ccc(F)cc2)cs1)c1ccccc1	SKKanGAS inh 67.6
CCOC(=O)N1CCN(C(=O)c2ccc3c(=O)n(CCC4=CCCCC4)c(=S)[nH]c3c2)CC1	SKKanGAS inh 67.4
CC1(C(=O)Nc2c(F)c(F)c(F)c(F)c2F)CC1(Br)Br (configuration not stated)	none
COc1ccc(-n2nc([N+](=O)[O-])c(=NCCC3=CCCCC3)n2O)cc1	none
CC(C)(C)C(C(=O)Oc1ccccc1)c1ccccc1 (configuration not stated)	none (no result: SKKanGAS inh)
CCOC(=O)C1=C(COC(=O)COc2ccccc2C#N)NC(=O)NC1C (configuration not stated)	none
Cc1ccc(-n2c(SCC(=O)Nc3ccc4c5c(cccc35)CC4)nc(O)cc2=O)cc1	SKKanGAS inh 51.6
Cc1ccc(C2CCN(C(=S)Nc3cccc(C)c3)C2)cc1 (configuration not stated)	none
COc1ccccc1-c1nnc(NC(=O)c2ccc(S(=O)(=O)N(C)CC3CCCO3)cc2)o1 (configuration not stated)	SKKanGAS inh 54.3
Cc1ccc(S(=O)(=O)Nc2ccccc2C(=O)Nc2nc(-c3ccc(F)cc3)cs2)cc1	SKKanGAS inh 105.6, PfHsp90 set2 inconclusive
Cc1ccc(Cl)cc1NC(=O)Cn1nc(-c2cccs2)ccc1=O	none
O=c1cc(-c2ccc(O)c(-c3c(O)cc(O)c4c(=O)cc(-c5ccc(O)cc5)oc34)c2)oc2cc(O)cc(O)c12	SKKanGAS inh 61.9
CN(CC(=O)Nc1cccc(F)c1)C(=O)CC1CC2CCC1C2 (configuration not stated)	none
CN(c1ccccc1)S(=O)(=O)c1ccc(NC(=S)NC(=O)c2ccccc2)cc1	none
CC(Oc1ccccc1)C(=O)NC1C(=O)N2C1SC(C)(C)C2C(=O)O (configuration not stated)	SKKanGAS inh 106
CCC1(c2ccccc2)NC(=O)N(CC(=O)Nc2ccccc2C(=O)N2CCCCC2)C1=O (configuration not stated)	none
O=C(COc1ccccc1)Nc1nnc(-c2ccc3c(c2)CCCC3)o1	SKKanGAS inh 88.6
CCOc1cc(NC(=O)c2ccccc2OC)c(OCC)cc1NC(=O)c1ccccc1	none
O=C(NNC(=O)c1cccnc1Cl)c1ccc(F)cc1	none
O=[N+]([O-])c1ccc(NC2CCCC2)cc1	none
Cc1nc2c3cc(F)ccc3n(CCN3CCCCC3)c2s1	none (no result: PfHsp90 set2)
Nn1cnc2cc3ccccc3cc2c1=O	none
